Reference: PubChem BioAssay (NCI)
This is part of a sample that, as a whole, favours compounds with a hit. Of some 79,000 tested, about 15% had one in any assay. Calls of active or inactive are those of the source. No stated cut-off is given here; in the data, active means growth inhibition above about 70%; inactive means the rest.

How the values were obtained:
[1] = NCI Yeast Anticancer Drug Screen. Data for the rad52 strain (AID 147);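 further: 0% = growth of vehicle-treated control cultures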; settings: S. cerevisiae rad52 mutant growth inhibition, active compounds read high
Procedure, shortened: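 The repair-mutant yeast strain was incubated with compounds, then growth was read and inhibition derived relative to vehicle.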

[2] = NCI Yeast Anticancer Drug Screen. Data for the wt1 strain (AID 149);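 further: 0% = growth of vehicle-treated wt1 cultures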; settings: S. cerevisiae wt1 strain (SPY 50644) growth inhibition, active compounds read high
Procedure, shortened: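 wt1 yeast, compound-treated; % growth inhibition vs vehicle control.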

[3] = NCI Yeast Anticancer Drug Screen. Data for the rad50EPP+ strain (AID 151);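 further: 0% = growth of vehicle-treated control cultures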; settings: S. cerevisiae rad50 mutant strain, active compounds read high
Procedure, shortened: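 Vehicle-normalised growth inhibition; rad50EPP+ yeast strain, altered in DNA damage repair, compound-treated.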

[4] = NCI Yeast Anticancer Drug Screen. Data for the rad50 strain (AID 155);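 further: 0% = growth of vehicle-only cultures of the same strain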; settings: S. cerevisiae rad50 strain growth inhibition, active compounds read high
Procedure, shortened: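 Genetically altered yeast (DNA repair pathway); compound treatment; growth inhibition vs vehicle ctrl.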

[5] = NCI Yeast Anticancer Drug Screen. Data for the mec2-1 strain (AID 157); settings: S. cerevisiae mec2-1 strain, active compounds read high
Procedure, shortened: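 Mutant yeast (mec2-1) grown with compound; growth inhibition relative to vehicle control reported.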

[6] = NCI Yeast Anticancer Drug Screen. Data for the sgs1 mgt1 strain (AID 161);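 further: 0% = growth of cultures given vehicle only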; settings: S. cerevisiae sgs1 mgt1 strain, active compounds read high
Procedure, shortened: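 Compounds are added to genetically altered yeast, and growth is compared with cultures given vehicle alone to give percent inhibition.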

[7] = NCI Yeast Anticancer Drug Screen. Data for the CLN2oe strain (AID 163);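 further: 0% = growth of vehicle-only control cultures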; settings: S. cerevisiae CLN2oe strain, active compounds read high
Procedure, shortened: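 Compounds are applied to yeast harbouring a defined cell-cycle control change; reduced growth compared with vehicle-treated controls gives the value.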

[8] = NCI Yeast Anticancer Drug Screen. Data for the cln2 rad14 strain (AID 165);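 further: 0% = growth equal to vehicle treated cultures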; settings: S. cerevisiae cln2 rad14 strain, active compounds read high
Procedure, shortened: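 Readout is yeast growth inhibition versus vehicle-treated controls, using a strain with cln2 and rad14 alterations exposed to compound.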

[9] = NCI Yeast Anticancer Drug Screen. Data for the bub3 strain (AID 167); settings: S. cerevisiae bub3 mutant strain, active compounds read high
Procedure, shortened: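 Yeast carrying a defined mutation is treated with each compound, and growth is compared with that of vehicle-exposed cells to give inhibition.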

[10] = NCI Yeast Anticancer Drug Screen. Data for the wt2 strain (AID 169);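 further: 0% = growth of vehicle-treated yeast cultures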; settings: S. cerevisiae wt2 strain growth inhibition, active compounds read high
Procedure, shortened: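 Against vehicle-treated controls, the growth of yeast exposed to each compound was compared, and the inhibition was recorded.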

[11] = NCI Yeast Anticancer Drug Screen. Data for the mlh1 strain (AID 171);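 further: 0% = growth of vehicle-treated control cultures of the same strain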; settings: S. cerevisiae mlh1 strain growth inhibition, active compounds read high
Procedure, shortened: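 Measured: yeast growth. Reference: vehicle-treated controls. Organism: strain with a defined alteration affecting DNA damage repair or cell cycle control, treated with compound.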

[12] = NCI Yeast Anticancer Drug Screen. Data for the mlh1 rad18 strain (AID 175); settings: S. cerevisiae mlh1 rad18 strain growth inhibition, active compounds read high
Procedure, shortened: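 Genetically defined yeast (DNA repair-deficient) exposed to compounds; growth inhibition determined relative to vehicle.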

[13] = NCI Yeast Anticancer Drug Screen. Data for the rad18 strain (AID 177); settings: S. cerevisiae rad18 mutant growth inhibition, active compounds read high
Procedure, shortened: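 Vehicle-treated cultures served as the baseline for scoring compound-induced growth inhibition in DNA-repair-mutant yeast.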

[14] = NCI Yeast Anticancer Drug Screen. Data for the mgt1 strain (AID 153); settings: S. cerevisiae mgt1 mutant growth inhibition, active compounds read high
Procedure, shortened: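 Vehicle-normalized growth inhibition is determined in mgt1 yeast, a strain selected for a defined alteration in DNA repair or cell cycle control.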

[15] = NCI Yeast Anticancer Drug Screen. Data for the rad14 strain (AID 159);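 further: 0% = growth of vehicle-treated control cultures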; settings: S. cerevisiae rad14 strain growth inhibition, active compounds read high
Procedure, shortened: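 Test compounds were applied to a repair-deficient yeast strain. Its growth was then compared with that of cultures given vehicle alone, and inhibition was expressed relative to those controls.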

[16] = NCI Yeast Anticancer Drug Screen. Data for the sgs1 strain (AID 173);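 further: 0% = growth of vehicle-only control cultures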; settings: S. cerevisiae sgs1 mutant, active compounds read high
Procedure, shortened: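 Each compound was added to cultures of the altered yeast strain. Growth was recorded, and inhibition was derived by comparison with vehicle controls.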

[17] = at 5.0 µM (retest, dose inferred, filed as 0.5)
[18] = at 50.0 µM (retest, dose inferred, filed as 5.0)

Measured: growth inhibition

CCN(CC)CC(O)c1cc(-c2ccc(Cl)cc2)nc2c(-c3ccccc3)cccc12 (stereo unspecified)
active: [1]; at 11.0 µM 98% | [1]; at 33.0 µM 98% | [1]; at 100.0 µM 93% | [2]; at 11.0 µM 98% | [2]; at 33.0 µM 98% | [2]; at 100.0 µM 95% | [3]; at 11.0 µM 96% | [3]; at 33.0 µM 98% | [3]; at 100.0 µM 95% | [4]; at 11.0 µM 98% | [4]; at 33.0 µM 98% | [4]; [18] 94% | [4]; at 50.0 µM 94.7% | [4]; at 100.0 µM 93% | [5]; at 11.0 µM 98% | [5]; at 33.0 µM 98% | [5]; [18] 98% | [5]; at 50.0 µM 87.9% | [5]; at 100.0 µM 96% | [6]; [18] 97% | [6]; at 50.0 µM 97.7% | [7]; at 11.0 µM 98% | [7]; at 33.0 µM 97% | [7]; at 100.0 µM 94% | [8]; [18] 91% | [9]; at 11.0 µM 98% | [9]; at 33.0 µM 97% | [9]; [18] 95% | [9]; at 100.0 µM 92% | [10]; at 11.0 µM 99% | [10]; at 33.0 µM 98% | [10]; at 100.0 µM 94% | [11]; at 11.0 µM 99% | [11]; at 33.0 µM 98% | [11]; at 100.0 µM 95% | [12]; [18] 96% | [12]; at 50.0 µM 99.2% | [13]; at 11.0 µM 98% | [13]; at 33.0 µM 98% | [13]; at 100.0 µM 95%
inactive: [1]; at 1.2 µM -1% | [1]; at 3.7 µM -1% | [2]; at 1.2 µM 0% | [2]; at 3.7 µM -2% | [3]; at 1.2 µM -1% | [3]; at 3.7 µM 7% | [4]; at 1.2 µM 1% | [4]; at 3.7 µM 6% | [4]; [17] 48% | [5]; at 1.2 µM -8% | [5]; at 3.7 µM -3% | [5]; [17] 32% | [6]; [17] 41% | [7]; at 1.2 µM 0% | [7]; at 3.7 µM 2% | [8]; [17] 6% | [8]; at 50.0 µM 8.2% | [9]; at 1.2 µM 1% | [9]; at 3.7 µM -5% | [9]; [17] 22% | [9]; at 50.0 µM 46.3% | [10]; at 1.2 µM -2% | [10]; at 3.7 µM -4% | [11]; at 1.2 µM -2% | [11]; at 3.7 µM 2% | [12]; [17] 59% | [13]; at 1.2 µM -2% | [13]; at 3.7 µM -1%

CC1CCC2(C(=O)O)CCC3(C)C(=CCC4C5(C)CC(O)C(O)C(C)(CO)C5C(O)CC43C)C2C1C (stereo unspecified)
active: [1]; at 100.0 µM 81% | [4]; [18] 88% | [4]; at 50.0 µM 76.9% | [5]; [18] 90% | [5]; at 50.0 µM 82.3% | [5]; at 100.0 µM 75% | [15]; at 100.0 µM 85% | [6]; [18] 70% | [6]; at 50.0 µM 78.7% | [7]; at 100.0 µM 78% | [8]; [18] 77% | [10]; at 100.0 µM 96% | [11]; at 100.0 µM 95% | [16]; at 100.0 µM 95% | [12]; [18] 78% | [13]; at 100.0 µM 87%
inactive: [1]; at 1.2 µM -23% | [1]; at 3.7 µM -25% | [1]; at 11.0 µM -28% | [1]; at 33.0 µM -15% | [3]; at 1.2 µM 0% | [3]; at 3.7 µM -7% | [3]; at 11.0 µM -2% | [3]; at 33.0 µM 3% | [3]; at 100.0 µM 33% | [14]; at 1.2 µM -34% | [14]; at 3.7 µM -34% | [14]; at 11.0 µM -32% | [14]; at 33.0 µM -36% | [14]; at 100.0 µM 47% | [4]; at 1.2 µM 13% | [4]; at 3.7 µM -20% | [4]; [17] 54% | [4]; at 11.0 µM -20% | [4]; at 33.0 µM -28% | [4]; at 100.0 µM 63% | [5]; at 1.2 µM -15% | [5]; at 3.7 µM -6% | [5]; [17] -1% | [5]; at 11.0 µM -17% | [5]; at 33.0 µM -15% | [15]; at 1.2 µM -13% | [15]; at 3.7 µM -13% | [15]; at 11.0 µM -4% | [15]; at 33.0 µM 6% | [6]; [17] 16% | [7]; at 1.2 µM -6% | [7]; at 3.7 µM -4% | [7]; at 11.0 µM 3% | [7]; at 33.0 µM 7% | [8]; [17] 20% | [8]; at 50.0 µM 39.1% | [10]; at 1.2 µM -2% | [10]; at 3.7 µM -2% | [10]; at 11.0 µM -1% | [10]; at 33.0 µM 21% | [11]; at 1.2 µM -29% | [11]; at 3.7 µM -8% | [11]; at 11.0 µM -20% | [11]; at 33.0 µM -2% | [16]; at 1.2 µM -4% | [16]; at 3.7 µM 9% | [16]; at 11.0 µM -10% | [16]; at 33.0 µM -17% | [12]; [17] 41% | [12]; at 50.0 µM 58.7% | [13]; at 1.2 µM -43% | [13]; at 3.7 µM -47% | [13]; at 11.0 µM -42% | [13]; at 33.0 µM -61%

CCCCCC(=O)c1ccc(O)cc1O
inactive: [1]; at 1.2 µM -14% | [1]; at 3.7 µM 1% | [1]; at 11.0 µM 10% | [2]; at 1.2 µM -14% | [2]; at 3.7 µM -18% | [2]; at 11.0 µM -6% | [14]; at 1.2 µM 17% | [14]; at 3.7 µM -2% | [14]; at 11.0 µM 12% | [4]; at 1.2 µM -7% | [4]; at 3.7 µM -4% | [4]; at 11.0 µM 2% | [5]; at 1.2 µM -7% | [5]; at 3.7 µM -6% | [5]; at 11.0 µM 10% | [15]; at 1.2 µM -9% | [15]; at 3.7 µM -5% | [15]; at 11.0 µM -3% | [7]; at 1.2 µM -3% | [7]; at 3.7 µM 8% | [7]; at 11.0 µM 1% | [8]; [17] 37% | [9]; at 1.2 µM 8% | [9]; at 3.7 µM 14% | [9]; [17] 33% | [9]; at 11.0 µM 40% | [10]; at 1.2 µM -3% | [10]; at 3.7 µM -4% | [10]; at 11.0 µM -18% | [11]; at 1.2 µM 7% | [11]; at 3.7 µM 10% | [11]; at 11.0 µM 20% | [16]; at 1.2 µM -19% | [16]; at 3.7 µM -2% | [16]; at 11.0 µM -6% | [13]; at 1.2 µM -17% | [13]; at 3.7 µM 3% | [13]; at 11.0 µM 9%
active: [1]; at 33.0 µM 90% | [1]; at 100.0 µM 98% | [2]; at 33.0 µM 91% | [2]; at 100.0 µM 99% | [14]; at 33.0 µM 93% | [14]; at 100.0 µM 99% | [4]; [17] 92% | [4]; at 33.0 µM 91% | [4]; [18] 98% | [4]; at 50.0 µM 89.2% | [4]; at 100.0 µM 97% | [5]; [17] 91% | [5]; at 33.0 µM 95% | [5]; [18] 99% | [5]; at 50.0 µM 91.8% | [5]; at 100.0 µM 99% | [15]; at 33.0 µM 90% | [15]; at 100.0 µM 98% | [7]; at 33.0 µM 86% | [7]; at 100.0 µM 99% | [8]; [18] 90% | [9]; at 33.0 µM 93% | [9]; [18] 92% | [9]; at 100.0 µM 99% | [10]; at 33.0 µM 87% | [10]; at 100.0 µM 99% | [11]; at 33.0 µM 90% | [11]; at 100.0 µM 95% | [16]; at 33.0 µM 90% | [16]; at 100.0 µM 98% | [12]; [17] 97% | [12]; [18] 99% | [12]; at 50.0 µM 91.2% | [13]; at 33.0 µM 92% | [13]; at 100.0 µM 98%
